# Measurements taken from PubChem BioAssay (NCATS).
# Values joined by “and” are separate entries in the source; they are usually repeats but may differ in a detail not shown here. Equal entries are not always repeated. Inconclusive results are not listed. Unmarked numbers belong to inactive results. Active and inactive are the calls of the source. Calls come from the whole dose curve; as a rule, active = well fitted inhibition curve with a large enough effect; inconclusive = small, poorly fitted or top-dose-only effect; inactive = flat fitted curve, though single readings scatter.
# System: NIH3T3
# Assay: Cytotoxic Profiling of Annotated Libraries Using Quantitative High-Throughput Screening (AID 1296008); note: nearly all actives have a fitted effect of over 60% in size
# Conditions: Five cell lines viability, CellTiter-Glo ATP luminescence, 48-72 h; max response: active compounds read low
# Text: Cell-based phenotypic screening is a commonly used approach to discover biological pathways, novel drug targets, chemical probes and high-quality hit-to-lead molecules. Many hits identified from high-throughput screening campaign are ruled out through a series of follow-up potency, selectivity/specificity, and cytotoxicity assays. Prioritization of molecules with little or no cytotoxicity for a more in-depth downstream evaluation influence the future direction of projects, so cytotoxicity profiling of the screening libraries at early stage is essential for increasing the likelihood of candidate success. […] For the annotated library, we also examined the primary targets and mechanistic pathways regularly associated with cell death. To our knowledge, this is the first study to use high-throughput screening to profile large libraries for cytotoxicity assessment in both normal and cancer cell lines. In summary, the results generated here constitutes a valuable resource for the scientific community and provides insight on identifying cytotoxic compounds with particular mechanisms of action, and prioritizing compounds with suitable cytotoxicity profile for further evaluation.
# A pintool (Kalypsys) was used to transfer 23 nL of compound solution to the 1536-well assay plates. After 48 or 72 hr incubation at 37 degree Celsius, 5% CO2 and 95% humidity, 2.5 uL of CellTiter-Glo (Promega) was dispensed into each well using a dispenser (Aspect Automation, St. Paul, MN) with solenoid valves (Lee Valves, Westbrook CT). Plates were left at room temperature for 10 min before imaging the ATP-coupled luminescence using a ViewLux microplate imager (PerkinElmer, Waltham, MA).
# % is set by controls: 0 for no effect and ±100 for the full control effect; potency is the fitted concentration of half-maximal effect.
SMILES,outcome,Potency,max response
CCOC(=O)O[C@]1(C(=O)OCCl)CC[C@@H]2[C@H]3CCC4=CC(=O)C=C[C@]4(C)[C@@H]3[C@@H](O)C[C@@]21C,inactive,,
CC(C)n1nc(-c2ccc3oc(N)nc3c2)c2c(N)ncnc21,,5.3 nM (active) and 259 nM (active),
CCOC(=O)C1=C(N)Oc2ccc(Br)cc2C1C(C#N)C(=O)OCC (stereo not given),inactive,,0.0498% and 4.88%
CCNc1cc(NC2CCC(O)CC2)nc(Nc2ccc3c(ccn3Cc3ccccc3)c2)n1 (stereo not given),inactive,,
C=C1C(=O)OC2C=C(C)CCC=C(C)CCC12 (stereo not given),,,0.3%
N[C@@]1(C(=O)O)CS(=O)(=O)[C@H]2[C@H](C(=O)O)[C@H]21,,,-12.5%
CCc1ccc(OCc2ccccc2C(=O)Nc2ccc3nc(C)cc(N)c3c2)cc1,,9.35 µM (active),
Nc1ncnc2c1nc(Cl)n2[C@@H]1O[C@H](CO)[C@@H](O)[C@@H]1O,,26.4 µM (active),
OC[C@H]1O[C@@H](n2cnc3c2NC=NC[C@@H]3O)C[C@H]1O,inactive,,
CN[C@@H](C)C(=O)N[C@H]1CN(C(=O)CC(C)C)CC[C@H]2CC[C@@H](C(=O)NC(c3ccccc3)c3ccccc3)N2C1=O,,,-2.17% and -4.72%
CN(C)Cc1cccc(N=C(c2ccccc2)c2c(O)[nH]c3cc(C(=O)N(C)C)ccc23)c1,,13.2 µM (active),
CC(C)(C)c1ccc(C(O)CCCN2CCC(C(O)(c3ccccc3)c3ccccc3)CC2)cc1 (stereo not given),,,-3.57%
Cn1c(N2CCCCS2(=O)=O)nc(C(=O)NCc2ccc(F)cc2)c(O)c1=O,inactive,,-0.0051%
Cc1nnc(C(C)C)n1C1C[C@H]2CC[C@@H](C1)N2CC[C@H](NC(=O)C1CCC(F)(F)CC1)c1ccccc1 (stereo not given in full),inactive,,
CN1C[C@H]2c3ccccc3Oc3ccc(Cl)cc3[C@@H]2C1,,,-1.33% and 3.58%
COc1cc(Nc2ncc(F)c(Nc3ccc4c(n3)NC(=O)C(C)(C)O4)n2)cc(OC)c1OC,,8.2 µM (active),
C[N+]1(C)[C@@H]2CC(OC(=O)[C@H](CO)c3ccccc3)C[C@H]1[C@H]1O[C@@H]12 (stereo not given in full),,,-3.27%
Nc1ncnc2c1ncn2[C@@H]1O[C@@H](CO)[C@H](O)[C@H]1O,,,-24.9%
COC(=O)[C@@H]1[C@H]2C[C@H]3c4[nH]c5ccccc5c4CCN3C[C@@H]2CC[C@@H]1O,inactive,,-5.76%

SMILES,outcome,Potency,max response
NC(=O)[C@@H](CCC(F)(F)F)N(Cc1ccc(-c2ncon2)cc1F)S(=O)(=O)c1ccc(Cl)cc1,,,-26.9%
O=C1NCC2(CCN(CCc3ccccc3)CC2)O1,inactive,,
N#Cc1ccc(NC(=O)Nc2ccccc2Br)c2n[nH]nc12,,,3.86%
CO[C@H]1C(=O)[C@]2(C)[C@@H](OC)C[C@H]3OC[C@@]3(OC(C)=O)[C@H]2[C@H](OC(=O)c2ccccc2)[C@]2(O)C[C@H](OC(=O)[C@H](O)[C@@H](NC(=O)OC(C)(C)C)c3ccccc3)C(C)=C1C2(C)C,,,-69.8%
O=C(O)Cc1cccc2ccccc12,,,-0.562% and 0.69%
O=c1cc(-c2ccc(O)cc2)oc2cc(O)cc(O)c12,,,-14.4%
CC[C@]1(O)C[C@@H]2CN(CCc3c([nH]c4ccccc34)[C@@](C(=O)OC)(c3cc4c(cc3OC)N(C)[C@H]3[C@@](O)(C(=O)OC)[C@H](OC(C)=O)[C@]5(CC)C=CCN6CC[C@]43[C@@H]65)C2)C1,,0.335 µM (active),
COc1cc2c(cc1OC)CN(CCc1ccc(NC(=O)c3cc(OC)c(OC)cc3NC(=O)c3cnc4ccccc4c3)cc1)CC2,,,-16.8%
CCOC1OC(=O)C[C@H]1NC(=O)[C@@H]1CCCN1C(=O)[C@@H](NC(=O)c1ccc(N)c(Cl)c1)C(C)(C)C (stereo not given in full),inactive,,
CC[C@H]1OC(=O)[C@H](C)C(=O)[C@H](C)[C@@H](O[C@H]2O[C@H](C)C[C@H](N(C)C)[C@@H]2O)[C@](C)(OC)C[C@@H](C)C(=O)[C@H](C)[C@H]2N(CCCCn3cnc(-c4cccnc4)c3)C(=O)O[C@]12C,,,-10.2%
COc1ccc2c(Oc3ccc(NC(=O)c4c(C)n(CC(C)(C)O)n(-c5ccccc5)c4=O)cc3F)ccnc2c1,,8.33 µM (active) and 10.3 µM (active),
COc1cc(N2CCC(N3CCN(C)CC3)CC2)ccc1Nc1ncnc(Nc2ccccc2S(=O)(=O)C(C)C)n1,,3.32 µM (active) and 3.66 µM (active),
C[C@H](NC(=O)C(=O)Nc1ccccc1C(C)(C)C)C(=O)N[C@@H](CC(=O)O)C(=O)COc1c(F)c(F)cc(F)c1F,inactive,,
O=C(Nc1c(Cl)cncc1Cl)c1ccc(OC(F)F)c(OCC2CC2)c1,,,-4.15%
CO[C@H]1C[C@@H]2CC[C@@H](C)[C@@](O)(O2)C(=O)C(=O)N2CCCC[C@@H]2C(=O)O[C@H]([C@H](C)C[C@@H]2CC[C@H](OCCO)[C@H](OC)C2)CC(=O)[C@H](C)C=C(C)[C@@H](O)[C@@H](OC)C(=O)[C@H](C)C[C@H](C)C=CC=CC=C1C,,8.33 µM (active),
CC#CCn1c(N2CCC[C@@H](N)C2)nc2c1c(=O)n(Cc1nc(C)c3ccccc3n1)c(=O)n2C,inactive,,
O=C(CCN1CCN(C(=O)OCc2cc(Cl)cc(Cl)c2)CC1)c1ccc2[nH]c(=O)oc2c1,,,1.12% and -60.6%
N[C@H](CSC(c1ccccc1)(c1ccccc1)c1ccccc1)C(=O)O,,26.4 µM (active),
